About 79,000 compounds went through this panel and 15% of them were active in at least one assay; those are over-represented in the sample as a whole. Values without a mark were called inactive. Cut-off read from the data, not from the text of the source: active = growth inhibition above about 70%; inactive = the rest.
Assay: NCI Yeast Anticancer Drug Screen. Data for the bub3 strain (AID 167)
Conditions: S. cerevisiae bub3 mutant strain, at 50.0 µM, stronger effect = higher value
Method: Growth inhibition of yeast strains with defined genetic alterations is measured as a screen for potential anti-cancer activity. Selected strains with alterations in DNA damage repair or cell cycle control were exposed to compounds and growth inhibition was measured relative to vehicle treated controls. The strain used in this assay is bub3
Work on Cc1cc(N)c(S(=O)(=O)O)c(N)c1 yielded a growth inhibition of 11.8%.
Compound CC1=CC(C)(C)NC(=S)N1c1ccc(S(=O)(=O)O)c2cccc(S(=O)(=O)O)c12 has a growth inhibition of 4.3%.
For COc1cc(C2NC(=O)C(C#N)=C(Nc3cccc(C)c3)S2)ccc1O (stereo not given), the growth inhibition was -6.15%.
CC(C)C1CCCCC1O (stereo not given) showed a growth inhibition of -1.4%.
CCOC(=O)C/C(C)=N\O gave a growth inhibition of 9.15%.
O=C1OC[C@H]2[C@H](c3ccc(O)c(O)c3)c3cc(O)c(O)cc3C[C@H]12 showed a growth inhibition of 23.7%.
With CCCOC(=O)C(O)c1ccccc1 (stereo not given) the growth inhibition was -13.2%.
O=C(CCNNC(=O)c1ccncc1)NCc1ccccc1 gave a growth inhibition of -9.8%.
Work on Cc1ccc(C)n1-c1ccsc1C(=O)NNC(=O)C(Cl)Cl yielded a growth inhibition of 21.7%.
NC(=S)CN1CCOCC1 showed a growth inhibition of 1.3%.
Compound Cc1ccc(Cl)cc1NC(=O)N(C)CCO has a growth inhibition of 4.05%.
With O=P(O)(O)OCC(O)CO (stereo not given) the growth inhibition was -22.1%.
CC(=O)NC(N)=S showed a growth inhibition of -3.25%.
COc1ccc(C2(O)CCCCC2)cc1 gave a growth inhibition of 7.35%.
Work on CCOC(=O)c1cc2cccc(OC)c2oc1=O yielded a growth inhibition of 12.8%.
O=[N+]([O-])c1ccc(-c2noc(-c3cccs3)n2)cc1 showed a growth inhibition of 10.7%.
Work on Nc1ccc(N=Nc2ccc(S(=O)(=O)O)cc2)c2ccccc12 yielded a growth inhibition of 1.75%.
OC1CCCc2ccccc21 (stereo not given) gave a growth inhibition of 0.85%.
CC(C)COC(=O)COC(=O)OCCOCCOC(=O)OCC(=O)OCC(C)C gave a growth inhibition of 26.1%.
With O=[N+]([O-])c1cccc(N=Nc2ccc(O)cc2O)c1 the growth inhibition was 4.2%.
O=C(/C=C/C(=O)c1ccccc1)c1ccccc1 showed a growth inhibition of 36%.
CCOC(=O)C1=C(Nc2ccc(Br)cc2)C(=O)N(CC)C1 showed a growth inhibition of 42.7%.
Work on CC1CCC2C(C)(C)C3CC12CC1OC13C (stereo not given) yielded a growth inhibition of 0.65%.
O=C(Nc1cc(-c2ccccc2)[nH]n1)c1ccc(Cl)cc1 gave a growth inhibition of -7.15%.
In the case of CC(=O)Cc1ccc(-c2ccccc2)cc1, the growth inhibition is reported as 10.3%.
Work on CC(=O)c1ccc(C)c(N)c1 yielded a growth inhibition of -2.15%.
Compound CC(C)(C)c1cc(O)c(C(C)(C)C)cc1O has a growth inhibition of 0.15%.
Work on O/N=C/c1ccc(O)cc1O yielded a growth inhibition of 17.9%.
In the case of CCOC(=O)CCCC(=O)OCC, the growth inhibition is reported as 22.8%.
For O=C(O)c1ccccc1NCc1ccco1, the growth inhibition was -19.6%.
In the case of O=C(c1ccc(Cl)cc1)c1ccccc1Cl, the growth inhibition is reported as 25%.
With CC1CC(O)CC(C)(C)C1 (stereo not given) the growth inhibition was 2.2%.
In the case of CS(=O)CC1=NC(=N)N=C1CS(C)=O (stereo not given), the growth inhibition is reported as 2.85%.
CC(C)=C(NC(=O)c1ccccc1)C(=O)O gave a growth inhibition of -2.7%.
For CCCCCCCCO, the growth inhibition was -20.4%.
With CCCC[P+](c1ccccc1)(c1ccccc1)c1ccccc1 the growth inhibition was 33.1%.
For COc1cc2c(cc1OC)[C@H](C(=O)O)[C@@H](c1ccc(OC(C)C)c(OC)c1)N(C)C2=O, the growth inhibition was 15.4%.
Work on O=c1cc(-c2ccccc2)oc2c1ccc1ccccc12 yielded a growth inhibition of 52.5%.
Compound COc1ccc(/C=C/c2cccc[n+]2C)cc1 has a growth inhibition of -9.9%.
CNc1nc(NC)c2cn[nH]c2n1 gave a growth inhibition of -3.9%.
